Source: PubChem BioAssay (NCATS)
Results filed as inconclusive are left out. Active and inactive are the calls of the source.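 The calls were made as follows: active = dose-dependent loss of cell ATP signal giving a full or clear fitted curve, ranked by lower potency value; inconclusive = weak partial curve or response only at the top dose; inactive = no loss of viability signal.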 Numbered stars: 1 amine (or outer) side, 2 acyl side, 3 side chain; on linkers, the order of the positions; unused ones are H or OH. Bridge positions count the residues as written; N and C are the ends. Square brackets hold non-standard residues; d marks the D form. Peptide text beside a SMILES is read from it. I, II: the chains in the order shown. Actinocin(9to1) = Cc1c2oc3c(C)ccc(C(=O)[*:1])c3nc-2c(C(=O)[*:2])c(N)c1=O; NMeV = CN[C@H](C(=O)O)C(C)C; Sar = CNCC(=O)O
Potency is read from the fitted curve at half-maximal effect.

Assay: Cell Viability - Jurkat (AID 426)
Conditions: qHTS
Description: NIH Chemical Genomics Center [NCGC]
NIH Molecular Libraries Screening Centers Network [MLSCN]
National Institutes of Environmental Health Sciences [NIEHS]
National Toxicology Program [NTP]
We have developed a 1536-well cell-based assay for quantitative high throughput screening (qHTS) against a number of cell lines to determine in vitro cytotoxicity of small molecules. This particular assay uses the Jurkat cell line (Clone E6-1) which is derived from the human T cell leukemia.
NCGC Assay Protocol Summary:
The CellTiter-Glo luminescent cell viability assay (Promega) is a homogeneous method to measure the number of viable cells in culture. The end point readout of this assay is based on quantitation of intracellular ATP, an indicator of metabolic activity, using the luciferase reaction. Luciferase catalyzes the oxidation of beetle Luciferin to oxyluciferin and light in the presence of ATP. The luminescent signal is proportional to amount of ATP present.
Using the CellTiter-Glo luminescent cell viability assay, the amount of cellular ATP was measured in the Jurkat cell line with complete culture medium following compound treatment for 40 hours. The assay was performed in opaque white Kalypsys 1536-well plates. In the screen, tamoxifen and doxorubicin were used as positive controls. Library compounds were measured for their ability to cause acute toxicity in the cell line, as reflected by a decrease in intracellular ATP levels, in a concentration-dependent manner. […] AC50 values were determined from concentration-response data modeled with the standard Hill equation.
qHTS protocol for CellTiter Glo Jurkat cellular assay
[Step] [Parameter] [Value] [Description]
1. Reagent; 5 uL; 5000 Jurkat cells/well
3. Controls; 23 nL; Tamoxifen 0.34 uM to 100 uM & Doxorubicin 0.02 nM to 100 uM
4. Time; 40 hr; 37 °C incubation
5. Reagent; 5 uL; CellTiter Glo reagent
6. Time; 20 min; Room Temperature
7. Detection; Luminescence; Viewlux plate reader
Keywords: cell viability, cytotoxicity, Jurkat cell line, luminescence, NTPHTS, NTPHTS_NCGC, NIEHS, EPA, DSSTox, MLSMR, MLSCN, NIH Roadmap, qHTS, NCGC
In the case of `C=CCc1ccc(O)c(OC)c1`, the Potency was > 92 µM (inactive).
For `C[C@]12CC[C@@H]3c4ccc(O)cc4CC[C@H]3[C@@H]1CC[C@@H]2O`, the Potency was 25.8 µM (active).
For `C=C(CC)C(=O)c1ccc(OCC(=O)O)c(Cl)c1Cl`, the Potency was 9.25 µM (active).
With `Oc1ccc(Cl)cc1Sc1cc(Cl)ccc1O` the Potency was 56.7 µM (active).
With `COc1cccc2c1C(=O)c1c(O)c3c(c(O)c1C2=O)C[C@@](O)(C(=O)CO)C[C@@H]3O[C@H]1C[C@H](N)[C@H](O)[C@H](C)O1` the Potency was 0.0218 µM (active).
For `CC(C)(C)CC(C)(C)c1ccc(OCCOCC[N+](C)(C)Cc2ccccc2)cc1`, the Potency was 26.8 µM (active).
In the case of `CC(=O)Oc1ccc(C(c2ccc(OC(C)=O)cc2)c2ccccn2)cc1`, the Potency was > 92 µM (inactive).
With `Nc1ccc(C(=O)O)cc1` the Potency was > 92 µM (inactive).
In the case of `O=c1ccc2ccccc2o1`, the Potency was > 92 µM (inactive).
For `NC(=NCCCCCCN=C(N)/N=C(\N)Nc1ccc(Cl)cc1)/N=C(\N)Nc1ccc(Cl)cc1`, the Potency was 42.1 µM (active).
For `CC/C(=C(/CC)c1ccc(O)cc1)c1ccc(O)cc1`, the Potency was 21.5 µM (active).
With `CCCCCCc1ccc(O)cc1O` the Potency was > 92 µM (inactive).
With `COc1cccc2c1C(=O)c1c(O)c3c(c(O)c1C2=O)C[C@@](O)(C(C)=O)C[C@@H]3O[C@H]1C[C@H](N)[C@H](O)[C@H](C)O1` the Potency was 0.0218 µM (active).
For `CC(O)C(=O)O` (stereo not drawn), the Potency was > 92 µM (inactive).
In the case of `Oc1c(Cl)cc(Cl)cc1Sc1cc(Cl)cc(Cl)c1O`, the Potency was 47.8 µM (active).
With `O=C(O)CCCCC(=O)O` the Potency was > 92 µM (inactive).
In the case of `Oc1ccc(O)cc1`, the Potency was 4.41 µM (active).
In the case of `Cc1c2oc3c(C)ccc(C(=O)N[C@@H]4C(=O)N[C@H](C(C)C)C(=O)N5CCC[C@H]5C(=O)N(C)CC(=O)N(C)[C@@H](C(C)C)C(=O)O[C@@H]4C)c3nc-2c(C(=O)N[C@@H]2C(=O)N[C@H](C(C)C)C(=O)N3CCC[C@H]3C(=O)N(C)CC(=O)N(C)[C@@H](C(C)C)C(=O)O[C@@H]2C)c(N)c1=O` (I: T[dV]P[Sar][NMeV] / II: T[dV]P[Sar][NMeV]; ester I:1-I:C, II:1-II:C; linker I:N-II:N via Actinocin(9to1)), the Potency was 0.0015 µM (active).
